Results on 24 compounds are retold here after PubChem BioAssay (NCATS).

Where “and” joins values, the source holds several entries; their conditions need not be identical. Equal entries are not always repeated. Inconclusive results are not listed. The source holds several records for some structures; these can differ, active in one and inactive in another. Calls of active or inactive are those of the source. Unless noted, the call rests on the fitted dose curve; in most records, active means well fitted curve in the direction sought with a large enough effect; inconclusive means small, poorly fitted or top-dose-only effect, or another doubt; inactive means no such curve, though single readings can be large; an effect the other way counts as inactive or inconclusive.

Assay [1] deals with Calcium and integrin-binding protein 1 (Homo sapiens) (UniProt Q99828). As to the kind of experiment: Primary qHTS for Identification of Calcium Integrin Binding Protein 1 (CIB1) Competitor (AID 1508620).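 Further: GST tagged CIB1 binding a fluorescein labelled alphaIIb integrin peptide tracer; top concentration of the series differs between compounds; on the % scale 0 is the no-effect control and ±100 the full control effect.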 In short, it runs like this:
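CIB1-GST (1 uM final) and compound incubated 15 min at room temperature before adding FITC-alphaIIb peptide tracer (100 nM final). Competition for binding read by fluorescence polarization (ex 480, em 540) after another 15 min at room temperature.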
Background: Quantitative high-throughput screening tests each substance at several concentrations.

Assay [2] in a line: Counterscreen qHTS for small molecule stabilizers of the endoplasmic reticulum resident proteome: GLuc-NoTag assay (AID 1508627).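 Further: SH-SY5Y cells given compound then 100 nM thapsigargin to empty ER calcium; 0% = thapsigargin alone and -100% = DMSO vehicle control.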 Summed up: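 Luminescence of Gaussia luciferase secreted into the medium (coelenterazine, 0.07x final, unlysed cells) was the read-out. Human SH-SY5Y neuroblastoma cells constitutively secreting untagged GLuc received compound for 19 h, then 100 nM thapsigargin for 4 h.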

A short description of assay [3]: Confirmatory qHTS for small molecule stabilizers of the endoplasmic reticulum resident proteome: Secreted ER Calcium Modulated Protein (SERCaMP) assay (AID 1508628). Further: nearly all actives have a fitted effect of over 40% in size. Further: potency means the concentration at half of the fitted maximal effect. Summed up:
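SH-SY5Y cells stably expressing GLuc-SERCaMP, treated 16 h with compound (primary 1.53, 7.67, 38.3 uM; confirmation 11 concentrations, up to 76.6 uM), then 100 nM thapsigargin for 4 h. Secreted Gaussia luciferase in medium read by coelenterazine luminescence.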

Assay [4] in a line: Cell Viability qHTS for small molecule stabilizers of the endoplasmic reticulum resident proteome (AID 1508629).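 Further: compound exposure about 46 h in total before the viability read.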 Further: potency means the concentration at half of the fitted maximal effect.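 On max response: human SH-SY5Y neuroblastoma cells carrying the GLuc-SERCaMP reporter; on the % scale 0 is the no-effect control and ±100 the full control effect.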 The settings on record: cell viability counter-screen, 100 nM thapsigargin for final 4 h.
Assay [5] in a line: Primary qHTS for small molecule stabilizers of the endoplasmic reticulum resident proteome: Secreted ER Calcium Modulated Protein (SERCaMP) assay (AID 1508630). Further: on the % scale 0 is the no-effect control and ±100 the full control effect. Summed up:
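GLuc-SERCaMP-expressing SH-SY5Y cells, pretreated 16 h with compound, are challenged with thapsigargin to empty ER calcium stores; after 4 h, coelenterazine is added directly to the medium and luminescence is imaged.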

The target in assay [6] is Cytochrome P450 2C9 (Homo sapiens) (UniProt P11712). The experiment in a line: Cytochrome P450 family 2 subfamily C member 9 (CYP2C9) small molecule antagonists: luciferase biochemical (cell-free) qHTS assay (AID 1645842; active means well fitted curve in the direction sought with a large enough effect in the repeat runs; an effect the other way counts as inactive or inconclusive; further: nearly all actives have a fitted effect of over 55% in size; further: potency means the concentration at half of the fitted maximal effect). Summed up: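 Luminescence, after 20 min with luciferin detection reagent, reflected CYP2C9 turnover during a 1 h NADPH-driven reaction at 37C. Enzyme-substrate mix contained 0.4% bovine serum albumin and was preincubated with compound 10 min at room temperature.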

Assay [7] in a line: Primary qHTS for inhibitors of nuclear receptor binding SET domain protein 2 (NSD2) in an isogenic RCH-ACV NSD2 p.E1099K mutant (9B) (AID 1645876). Further: nearly all actives have a fitted effect of over 70% in size. Further: potency means the concentration at half of the fitted maximal effect.
A short description of assay [8]: Primary qHTS for inhibitors of nuclear receptor binding SET domain protein 2 (NSD2) in an RCH-ACV wild type WT cells (2C) (AID 1645877). Further: nearly all actives have a fitted effect of over 70% in size. Further: potency means the concentration at half of the fitted maximal effect.
Assay [9] addresses Calcium and integrin-binding protein 1 (Homo sapiens) (UniProt Q99828). As to the kind of experiment: Validation qHTS for Identification of Calcium Integrin Binding protein 1 (CIB1) Competitor (AID 1508618). Further: on the % scale 0 is the no-effect control and ±100 the full control effect. In short, it runs like this:
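Fluorescence polarization with 1 uM CIB1-GST and 100 nM FITC-alphaIIb peptide in HEPES pH 7.4, NaCl, 5 mM CaCl2, Tween20. Compounds at up to 114 uM final, preincubated with protein 15 min; read after 15 min more at RT.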

Assay [10] in a line: A High-Content qHTS Against Drug Library for the Identification of Small Molecules that Inhibit DYT1 Early Onset Primary Dystonia-Associated Cell Pathology (AID 1645839; calls by dose curve). In short, it runs like this: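 In this high-content image screen, delE TorsinA mislocalization in inducible Flp-In 293 cells is scored as %pathology, with cell count serving as the counterscreen. Compound exposure lasts 48 h under tetracycline induction in reduced-serum medium.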

The target in the next assay is Papain (Carica papaya) (UniProt P00784). The experiment in a line: Primary qHTS assay for inhibitors of the protease papain (AID 1645873).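 Further: papain turnover of Z-FR-AMC read as the AMC fluorescence gain over 10 min.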 Further: potency means the concentration at half of the fitted maximal effect.
Assay [11] concerns the target Catechol O-methyltransferase (Homo sapiens) (UniProt P21964). The experiment in a line: Confirmatory Screen for Target Class Profiling of Small Molecule Inhibitors of Methyltransferases (AID 1745852; calls by dose curve). Particulars: MTase-Glo luminescence, SAH detection, recombinant enzyme; measured here: COMT max response; stronger effect = lower value.
Assay [12] concerns the target Guanidinoacetate N-methyltransferase (Homo sapiens) (UniProt Q14353). The description is as above. Particulars: MTase-Glo luminescence, SAH detection, recombinant enzyme; activity change, negative = inhibition: at 57.3 µM (top of the series).
Assay [13] has as its target Cytochrome P450 2D6 (Homo sapiens) (UniProt P10635). As to the kind of experiment: Cytochrome P450 family 2 subfamily D member 6 (CYP2D6) small molecule antagonists: luciferase biochemical (cell-free) qHTS assay (AID 1645840; active means well fitted curve in the direction sought with a large enough effect in the repeat runs; an effect the other way counts as inactive or inconclusive; further: nearly all actives have a fitted effect of over 55% in size; further: potency means the concentration at half of the fitted maximal effect). In short, it runs like this:
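P450-Glo luminescent screen: recombinant CYP2D6 enzyme–proluciferin substrate mix preincubated with compound 10 min at room temperature, then NADPH regeneration added for 1 h at room temperature. Detection reagent added for 20 min; luciferin light read as relative luminescence units.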

For assay [14], the target named is Cytochrome P450 3A4 (Homo sapiens) (UniProt P08684). As to the kind of experiment: Cytochrome P450 family 3 subfamily A member 4 (CYP3A4) small molecule antagonists: luciferase qHTS assay (AID 1645841; active means well fitted curve in the direction sought with a large enough effect in the repeat runs; an effect the other way counts as inactive or inconclusive; further: nearly all actives have a fitted effect of over 45% in size). In short, it runs like this:
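Luminescent CYP3A4 activity readout: compounds plus enzyme-substrate mix 10 min at room temperature, reaction started with NADPH regenerating system for 1 h, stopped with detection reagent, read after 20 min. Ketoconazole served as control.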

Chain of Cytochrome P450 2D6 (Homo sapiens) (P10635 whole entry, looked up): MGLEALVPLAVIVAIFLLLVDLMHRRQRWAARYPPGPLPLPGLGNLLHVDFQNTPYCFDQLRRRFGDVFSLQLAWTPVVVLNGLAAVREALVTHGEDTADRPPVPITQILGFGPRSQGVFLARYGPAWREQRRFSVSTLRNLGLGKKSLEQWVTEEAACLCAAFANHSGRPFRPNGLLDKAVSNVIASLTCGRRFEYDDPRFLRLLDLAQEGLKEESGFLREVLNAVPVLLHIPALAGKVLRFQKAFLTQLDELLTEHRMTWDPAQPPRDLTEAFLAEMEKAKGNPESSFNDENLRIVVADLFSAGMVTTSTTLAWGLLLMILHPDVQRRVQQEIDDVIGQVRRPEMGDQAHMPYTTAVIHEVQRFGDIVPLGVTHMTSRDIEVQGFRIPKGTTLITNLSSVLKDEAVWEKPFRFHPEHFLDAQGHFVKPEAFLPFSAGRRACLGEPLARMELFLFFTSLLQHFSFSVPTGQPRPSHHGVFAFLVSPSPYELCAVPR
Chain of Calcium and integrin-binding protein 1 (Homo sapiens) (Q99828 whole entry, looked up): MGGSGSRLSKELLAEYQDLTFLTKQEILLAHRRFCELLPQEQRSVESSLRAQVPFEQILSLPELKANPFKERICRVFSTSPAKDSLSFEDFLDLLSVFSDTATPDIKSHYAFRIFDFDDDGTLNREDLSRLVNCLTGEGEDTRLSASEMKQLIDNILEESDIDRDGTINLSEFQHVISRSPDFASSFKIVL
Chain of Cytochrome P450 2C9 (Homo sapiens) (P11712 whole entry, looked up): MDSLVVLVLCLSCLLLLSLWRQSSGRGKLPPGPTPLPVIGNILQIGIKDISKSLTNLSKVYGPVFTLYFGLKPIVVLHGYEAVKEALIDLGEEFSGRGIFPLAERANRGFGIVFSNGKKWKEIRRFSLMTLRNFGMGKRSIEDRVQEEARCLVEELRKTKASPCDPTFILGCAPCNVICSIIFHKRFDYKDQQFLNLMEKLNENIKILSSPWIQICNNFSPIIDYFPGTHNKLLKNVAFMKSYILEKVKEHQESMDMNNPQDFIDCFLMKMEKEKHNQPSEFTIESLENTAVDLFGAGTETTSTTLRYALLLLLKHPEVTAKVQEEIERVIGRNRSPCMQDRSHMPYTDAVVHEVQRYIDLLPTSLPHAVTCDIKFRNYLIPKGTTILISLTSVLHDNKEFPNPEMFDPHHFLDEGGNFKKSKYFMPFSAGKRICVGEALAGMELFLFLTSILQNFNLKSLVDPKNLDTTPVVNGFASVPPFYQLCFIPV
Chain of Papain (Carica papaya) (P00784 whole entry, looked up): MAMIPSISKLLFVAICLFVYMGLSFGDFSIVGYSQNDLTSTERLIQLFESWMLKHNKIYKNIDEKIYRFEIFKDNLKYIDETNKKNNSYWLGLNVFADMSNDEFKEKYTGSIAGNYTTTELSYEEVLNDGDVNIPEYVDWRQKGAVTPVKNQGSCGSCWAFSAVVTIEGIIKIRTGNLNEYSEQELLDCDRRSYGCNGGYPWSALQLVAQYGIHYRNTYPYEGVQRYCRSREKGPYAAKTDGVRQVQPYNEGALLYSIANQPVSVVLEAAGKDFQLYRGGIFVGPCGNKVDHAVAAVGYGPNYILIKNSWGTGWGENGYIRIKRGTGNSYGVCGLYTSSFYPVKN
Chain of Catechol O-methyltransferase (Homo sapiens) (P21964 whole entry, looked up): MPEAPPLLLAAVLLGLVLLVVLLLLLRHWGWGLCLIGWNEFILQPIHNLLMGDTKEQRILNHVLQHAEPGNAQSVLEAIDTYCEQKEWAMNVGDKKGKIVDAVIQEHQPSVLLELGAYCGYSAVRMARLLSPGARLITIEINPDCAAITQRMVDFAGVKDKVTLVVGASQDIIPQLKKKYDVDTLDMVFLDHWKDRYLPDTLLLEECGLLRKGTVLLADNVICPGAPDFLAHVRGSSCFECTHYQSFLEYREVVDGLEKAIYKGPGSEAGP
Chain of Cytochrome P450 3A4 (Homo sapiens) (P08684 whole entry, looked up): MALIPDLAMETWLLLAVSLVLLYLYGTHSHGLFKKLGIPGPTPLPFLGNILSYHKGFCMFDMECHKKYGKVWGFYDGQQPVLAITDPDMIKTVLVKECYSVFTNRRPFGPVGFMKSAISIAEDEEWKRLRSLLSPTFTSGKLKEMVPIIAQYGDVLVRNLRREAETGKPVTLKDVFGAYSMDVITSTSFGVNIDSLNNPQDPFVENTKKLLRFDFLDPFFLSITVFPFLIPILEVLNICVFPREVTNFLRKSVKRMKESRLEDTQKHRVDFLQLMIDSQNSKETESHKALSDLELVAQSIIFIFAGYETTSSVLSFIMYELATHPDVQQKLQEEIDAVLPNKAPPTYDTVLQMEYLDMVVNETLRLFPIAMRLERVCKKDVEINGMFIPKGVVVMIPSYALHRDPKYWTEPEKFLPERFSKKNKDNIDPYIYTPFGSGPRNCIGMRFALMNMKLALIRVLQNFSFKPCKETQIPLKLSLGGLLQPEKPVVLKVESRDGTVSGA

Turning to `CCOc1cc(N)c(Cl)cc1C(=O)NCC1CN(Cc2ccc(F)cc2)CCO1` (centres undefined), the outcome in [1] and in [2] was “inactive” throughout. In addition, the Potency result in assay [3], in [5] and in [6] was “inactive” throughout. Besides, the max response in assay [4] is -7.94% (inactive). In addition, in [7], the Potency was 21.1 µM (active).

`Oc1c(Cl)cc(Cl)c2cccnc12`: the outcome in assay [1] and in assay [2] was “inactive” throughout. The Potency in assay [4] was 20 µM (active); in assay [7], 3.76 µM (active); in assay [8], 3.32 µM (active). Also, in assay [5], the Potency entry is “inactive”.

As for `CNCC[C@H](Oc1cccc2ccccc12)c1cccs1`, the outcome in assay [1] and in assay [2] was “inactive” in each case. In addition, the Potency result in assay [3], in assay [5] and in [6] was “inactive” throughout. Besides, the Potency in assay [7] and in assay [8] was 23.7 µM (active) throughout.

As for `CNS(=O)(=O)CCc1ccc2[nH]cc(C3CCN(C)CC3)c2c1`, the outcome in assay [9] and in assay [1] was “inactive” each time. Further, the Potency result (in [10]; in assay [6]; with Papain (Carica papaya); in [7]; in assay [8]) was “inactive” in each case. Moreover, the activity in assay [11] was -4.91%. For the same compound, in assay [12], the activity change, negative = inhibition was determined as 2.91%.

Take `NC(=O)c1cccc(N)c1`: the outcome in assay [9] and in assay [1] was “inactive” each time. For the same compound, the Potency result in assay [7] and in assay [8] was “inactive” throughout.

In the case of `CN1CCCC(n2nc(Cc3ccc(Cl)cc3)c3ccccc3c2=O)CC1` (centres undefined), the outcome in [1] and in assay [2] was “inactive” in each case. Moreover, the results for the Potency in assay [3] and in assay [13] were 20 µM (active) and 0.617 µM (active), respectively. In addition, the Potency entry in [5] and in assay [6] was “inactive” in each case.

With `CN(C)CCc1c[nH]c2ccc(CS(=O)(=O)N3CCCC3)cc12`, the outcome in [1] was “inactive”. The Potency entry in assay [5], in assay [10], in assay [13], in [6], in assay [7] and in assay [8] was “inactive” each time.

For the compound `COc1cc2nc(N3CCCN(C)CC3)nc(NC3CCN(Cc4ccccc4)CC3)c2cc1OC`, the outcome in assay [9] and in [1] was “inactive” each time. In addition, the Potency is 25.1 µM (active) in the assay with Papain (Carica papaya), 4.17 µM (active) in assay [7] and 2.63 µM (active) in [8].

With `CCN(CC)CCn1c(=O)c(Cc2ccc(OC)cc2)nc2ccccc21`, the outcome in [9] and in assay [1] was “inactive” throughout. Further, the Potency result (in [6]; with Papain (Carica papaya); in [7]; in assay [8]) was “inactive” in each case.

As for `O=c1cc(O)c(Cl)c[nH]1`, the outcome in [1] is “inactive”. Also, the Potency entry in [5], in assay [10], in [13], in [6], in assay [7] and in assay [8] was “inactive” in each case.

Take `Cc1nnc(C(=O)NC(C)(C)c2nc(C(=O)NCc3ccc(F)cc3)c(O)c(=O)n2C)o1`: the outcome in assay [1] is “inactive”. Also, the Potency result in assay [5], in [10], in assay [13], in assay [6], in assay [7] and in assay [8] was “inactive” in each case.

With `CCC(C)(C)c1ccc(CC(C)CN2C[C@@H](C)O[C@@H](C)C2)cc1` (some centres undefined), the outcome in assay [1] is “inactive”. The Potency result in assay [5], in assay [10] and in assay [7] was “inactive” throughout. Moreover, the Potency in assay [13] is 4.9 µM (active).

Take `COc1cccc(N(C)C(=S)Oc2ccc3c(c2)CCCC3)n1`: in [1], the outcome was “inactive”. For the same compound, the Potency entry in assay [5], in [10], in assay [13], in assay [6], in assay [7] and in [8] was “inactive” in each case.

Consider `O=P(O)(O)C(O)(Cc1cccnc1)P(=O)(O)O`, for which, in assay [1], the outcome is “inactive”. Further, the Potency entry in assay [5], in assay [10], in [6], in [7] and in assay [8] was “inactive” throughout.

For the compound `Nc1nc(F)nc2c1ncn2[C@@H]1O[C@H](CO)[C@@H](O)[C@@H]1O`, the outcome in assay [1] was “inactive”. The Potency entry in [5], in assay [10], in [13] and in [6] was “inactive” each time. The Potency in assay [7] was 2.09 µM (active) and 94.4 nM (active) and 1.29 µM (active); in [8], 2.63 µM (active) and 84.1 nM (active) and 1.29 µM (active).

Turning to `Cc1nnc(NS(=O)(=O)c2ccc(N)cc2)s1`, the outcome in [1] was “inactive”. Also, the Potency entry in [5], in [10], in [13], in assay [7] and in assay [8] was “inactive” each time. In addition, in assay [6], the Potency was 17.4 µM (active).

Regarding `CCC(=O)O[C@]1(C(=O)CCl)[C@@H](C)C[C@H]2[C@@H]3CCC4=CC(=O)C=C[C@]4(C)[C@@]3(F)[C@@H](O)C[C@@]21C`, the outcome in assay [1] is “inactive”. The Potency result in [5] and in [10] was “inactive” in each case. For the same compound, the Potency in [6] is 17.4 µM (active); in assay [7] it was 23.5 µM (active); in assay [8] it was “inactive and 1 nM (active)”.

On to `O=S(=O)(O)CCS`, for which the outcome in [1] and in assay [14] was “inactive” throughout. For the same compound, the Potency result in [5], in [10], in [6], in assay [7] and in assay [8] was “inactive” each time.

In the case of `Cc1ncc([N+](=O)[O-])n1CCO`, the outcome in assay [1] was “inactive”. The Potency result in assay [5], in [10], in [13], in assay [6], in assay [7] and in [8] was “inactive” throughout.

On to `CC(C)(C)C(=O)OCOP(=O)(COCCn1cnc2c(N)ncnc21)OCOC(=O)C(C)(C)C`, for which the outcome in assay [1] is “inactive”. In addition, the Potency entry in assay [5], in assay [10], in [13] and in assay [6] was “inactive” each time. Moreover, the Potency is 7.5 µM (active) and 7.42 µM (active) in [7]; 6.68 µM (active) and 7.42 µM (active) in [8].

Consider `COc1cc([C@@H]2c3cc4c(cc3[C@H](O)[C@H]3COC(=O)[C@H]23)OCO4)cc(OC)c1OC`, for which the outcome in assay [1] was “inactive”. Besides, the Potency result in assay [5] and in [10] was “inactive” throughout. The Potency in assay [6] is 1.55 µM (active); in assay [7], 7.5 nM (active) and 37.2 nM (active); in assay [8], 6 nM (active) and 29.5 nM (active).

Turning to `CCCc1nc(C)c2c(=O)[nH]c(-c3cc(S(=O)(=O)N4CCN(CC)CC4)ccc3OCC)nn12`, the outcome in assay [1] was “inactive”. Besides, the Potency entry in assay [5], in assay [10], in assay [13], in assay [7] and in assay [8] was “inactive” in each case.

Regarding `C#CCN[C@@H]1CCc2ccccc21`, in assay [1], the outcome is “inactive”. Also, the Potency entry in assay [5], in assay [10], in assay [6], in assay [7] and in assay [8] was “inactive” throughout.

Regarding `Cc1oc(=O)oc1CN1CCN(c2cc3c(cc2F)c(=O)c(C(=O)O)c2n3C(C)S2)CC1` (centres undefined), in [1], the outcome was “inactive”. For the same compound, the Potency result in assay [5], in [10], in [6], in assay [7] and in assay [8] was “inactive” throughout.
